DAX1 inh-1 – inhibitors of DAX1 repression of SF-1 activated StAR promoter | HEK293T StAR-luciferase reporter, SF-1/DAX-1 repression relief | inhibition, % at 6.8 µM | 1.1% of 370,000 active | AID 652010;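 active = inhibition above the mean over all tested compounds plus 3 SD, cut at about 3.6% in these data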;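 note: higher inhibition means more luminescence from relief of DAX-1 repression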
hgDAF-12 ag – agonists of H. glycines DAF-12 nuclear receptor; HEK293 GAL4-hgDAF12 UAS-luciferase reporter, agonist luminescence; normalized to butyrate control; activation, % at 6.8 µM; 1.8% of 370,000 active; AID 687014;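 active = activation above a cutoff set at the mean of all screened compounds plus 3 SD, cut at about 10% in these data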
DAX1 inh-2 – inhibits human nuclear receptor DAX1; HEK293 Gal4-DAX1 luciferase reporter, luminescence; inhibition, % at 6.75 µM; 0.99% of 340,000 active;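 active = inhibition above the mean over all tested compounds plus 3 SD, cut at about 4.2% in these data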;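 note: inhibition shows as a rise in luminescence from relieved DAX1 repression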
Target sequence (P51843 207-470 limits assumed): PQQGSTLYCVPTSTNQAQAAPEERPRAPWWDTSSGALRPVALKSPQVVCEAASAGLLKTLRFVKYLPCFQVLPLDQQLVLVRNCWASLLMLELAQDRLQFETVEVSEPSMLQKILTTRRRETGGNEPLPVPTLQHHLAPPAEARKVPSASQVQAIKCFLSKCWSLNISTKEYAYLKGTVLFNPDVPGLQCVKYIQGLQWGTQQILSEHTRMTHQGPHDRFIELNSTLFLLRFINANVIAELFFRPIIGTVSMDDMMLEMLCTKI
hcDAF12 agonist – activates DAF-12 receptor from parasite H. contortus; activation, % at 6.8 µM; 1.4% of 370,000 active; AID 652067; HEK293 hcDAF-12 lit1-tk-luc reporter, luminescence; 0% DMSO, 100% Δ7-dafachronic acid;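 active = activation above the mean of all tested compounds plus 3 SD, cut at about 5.5% in these data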
ssDAF-12 act – activates DAF-12 receptor from parasite S. stercoralis | activation, % at 6.8 µM | 1% of 370,000 active | AID 652126 | HEK293 ssDAF-12/GRIP1 lit1-tk-luc reporter, luminescence; % of 3 µM dafachronic acid response;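 active = activation above the mean over all tested compounds plus 3 SD, cut at about 0.9% in these data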
Of the large screens only hits and unclear results are named; the others gave an inactive call. Shown are actives, neighbours in structure and some others; about 4.1% of the full set was active somewhere.

CC(Sc1nnc(-c2ccco2)n1N)C(=O)NCc1ccc2c(c1)OCO2 (centres undefined)	none
COc1cc(OC)cc(-c2nc3ccccc3c(=O)n2OC(=O)c2ccccc2C)c1	hgDAF-12 ag 12
COc1cccc(-c2nnc(SCC(=O)Nc3cccc4ccccc34)n2Cc2ccco2)c1	none (no result: DAX1 inh-2)
O=C(Nc1nc2ccccc2[nH]1)C12CC3CC(CC(C3)C1)C2	hcDAF12 agonist 5.8
COc1ccc(-c2c(C#Cc3ccc(N(C)C)cc3)c3ccccc3n2C)cc1	hcDAF12 agonist 5.8
CCOc1ccc(-n2c(COc3ccc(C)cc3)nnc2SCC(=O)c2ccc3ccccc3c2)cc1	none (no result: DAX1 inh-2)
CC(=O)Nc1cc2c(cc1Br)-c1ccccc1C2	hgDAF-12 ag 11, hcDAF12 agonist 6.2
CCN(c1ccccc1)S(=O)(=O)c1ccc(Cl)c(C(=O)N2CCCC2)c1	none
CCn1c(SCC(=O)c2c[nH]c3ccccc23)nc2cc(S(=O)(=O)N3CCOCC3)ccc21	hcDAF12 agonist 5.6
Cc1ccc(C2=NOC(=O)/C2=C\c2ccc(C)o2)cc1	DAX1 inh-2 5.8
Cc1cc(Cl)ccc1OCCn1cncn1	hcDAF12 agonist 6.0
C[C@@H]1CCN(C2CC2)S(=O)(=O)c2c(cccc2N2CCC[C@@H]2C)O1	none (no result: DAX1 inh-2)
OC(c1ccc(F)c(F)c1)c1nc(-c2cnc3ccccc3c2)cs1 (centres undefined)	none (no result: DAX1 inh-2)
Cc1ccc(O)c(N=Cc2cccs2)c1	hcDAF12 agonist 5.8
O=C(O)C1=C(C(=O)Nc2ccc(F)c(Cl)c2)CCCC1	none
COc1ccc(Oc2ccc(/C=N/NC(=O)c3cccnc3)cc2[N+](=O)[O-])cc1	DAX1 inh-2 4.6
CCC(=O)N(CCc1ccc(OC)c(OC)c1)Cc1cc2ccc(C)cc2n2nnnc12	none
Cc1ccc(OCC(=O)N2CCN(c3nnc(-c4ccccc4)c4ccccc34)CC2)cc1	none
CC(C)COc1ccc(-c2nnc(-c3ccco3)o2)cc1	DAX1 inh-1 3.7
COC(=O)C1=C(C(=O)OC)C2CCCC1C1N=NN(c3ccccc3)C21 (centres undefined)	none (no result: DAX1 inh-2)
O=C(N/N=C/c1ccc(F)cc1)c1cc(-c2ccc3c(c2)OCO3)n[nH]1	DAX1 inh-2 4.6
O=C(Cc1ccccc1)N1CCC(Oc2cccnc2)CC1	none (no result: DAX1 inh-2)
COc1cccc(/C=C2\SC(=S)N(CCC(=O)NNC(=O)c3ccccc3OC)C2=O)c1	ssDAF-12 act 1.0
NC(=O)NC(=O)CN1c2cccc3cccc(c23)S1(=O)=O	none
CC1Cc2cc(C(=O)O)ccc2O1 (centres undefined)	none
CCCCN1C2CCCC1CC(NC(=O)c1ccccc1Cl)C2 (centres undefined)	DAX1 inh-2 4.7
Cc1ccccc1NC(=O)c1ccc2c(c1)N(C)CCS2	DAX1 inh-1 3.6, hgDAF-12 ag 12
N=C1C(=O)OCC1c1ccccc1NC(=O)c1ccc(F)cc1 (centres undefined)	none
Cc1cccc(NC(=O)c2onc3c2CCCC3)n1	DAX1 inh-1 4.1, hgDAF-12 ag 13
O=C(NCc1ccccc1Cl)C1CCN(S(=O)(=O)N2CCCCCC2)CC1	DAX1 inh-2 4.8
CN1Cc2nnn(Cc3ccccc3)c2-c2cc(N3CCCCC3)ccc2S1(=O)=O	none (no result: DAX1 inh-2)
Cc1cc(Cl)ccc1Nc1ncccc1C(N)=O	DAX1 inh-2 9.6
CC(NC(=O)Cn1cccc1)c1ccccc1 (centres undefined)	DAX1 inh-1 4.0
COc1ccc(S(=O)(=O)N2CCN(C(=O)CNC(=O)c3ccc4c(c3)OCO4)CC2)cc1	none
CC(Cc1cccs1)NC(=O)Nc1ccc([N+](=O)[O-])cc1 (centres undefined)	hgDAF-12 ag 13
N/C(=N\OC(=O)C1CCCCC1)c1ccncc1	none
O=C(O)c1nn(Cc2nc3ccccc3o2)c(=O)c2ccccc12	hcDAF12 agonist 5.9
COc1cc(OC)c(NC(=O)c2cccc(F)c2)cc1Cl	ssDAF-12 act 1.2
COc1ccc2c(CCN3C(=O)c4ccccc4C3=O)c(-c3c(CCN4C(=O)c5ccccc5C4=O)c4ccccc4n3C(=O)OC(C)(C)C)[nH]c2c1	none (no result: DAX1 inh-1, DAX1 inh-2)
Cc1cc(=O)[nH]c(SCC(=O)Nc2ccc(Cl)cc2)n1	none (no result: DAX1 inh-2)
CSc1ccccc1C(=O)Nc1nc2ccccc2c(=O)[nH]1	none
O=C1CSC(=S)N1N=Cc1c[nH]c2ccc(Br)cc12	none
COc1ccc(C2CC(=O)C(c3cccc(OC)c3)=CN2Cc2ccccc2)cc1 (centres undefined)	none (no result: DAX1 inh-2)
